From PubChem BioAssay AID485364 (National Center for Advancing Translational Sciences (NCATS), 2010) come the findings set out here.

The whole screen tested about 360,000 compounds, of which about 11,000 (3.1%) were called active. A call without a number means that no potency is given here. About 4% were inconclusive and are not listed. The call rests on the fitted dose curve; in most records, active means well fitted inhibition curve with a large enough effect; inconclusive means small, poorly fitted or top-dose-only effect; inactive means no such curve, though single readings can be large or run the other way. The sample as a whole holds a higher share of actives than the screen did.
Potency means the concentration at half of the fitted maximal effect.

The assay addresses Schistosoma mansoni thioredoxin glutathione reductase (TGR) (UniProt Q962Y6). Kind of assay: qHTS Assay for the Inhibitors of Schistosoma Mansoni Peroxiredoxins. Further: nearly all actives have a fitted effect of over 60% in size. The conditions noted are these: purified TGR, DTNB reduction, TNB absorbance 405 nm; series mostly up to 114 µM. The text has this: Schistosomiasis is a major neglected tropical disease that currently affects over 200 million. It is caused by different species of flatworms, such as Schistosoma mansoni. Over the last century, drugs to treat the disease have evolved from potassium antimonyl tartrate, artemisinin, oxamniquine, to praziquantel, with praziquantel remaining the universally-used single drug of choice over the past three decades. However, transmission rates have changed little with praziquantel, and there is evidence for the development of drug resistant parasites. Because there is currently no suitable alternative therapy available, there is an urgent need to identify new targets and drugs for schistosomiasis treatment. Thioredoxin glutathione reductase (TGR), one uniquely positioned S. mansoni enzyme, has been identified as a major component of the worms' distinct and compressed antioxidant "firewall". TGR is a multifunctional enzyme that catalyzes the interconversion between reduced and oxidized forms of both glutathione (GSH) and thioredoxins, thus making it an attractive new antiparasitic target. Recently, a quantitative high-throughput screen of the NIH Molecular Libraries Small Molecule Repository (MLSMR, ~71K at the time of the screen in 2007) was performed using an assay that targeted both TGR and peroxiredoxin2 (Prx2, an H2O2-reducing enzymatic component of the S. mansoni redox "firewall") by following the decrease of NADPH fluorescence. […] Additional mechanistic link between exogenous NO donation and parasitic injury for the oxadiazole-2-oxide class of compounds was also expanded and better defined. Although the screen addressed both TGR and Prx2, the assay required post-screen target deconvolution for further characterization of the actives. In addition, the fluorescence assay was also subject to fluorescence interference from compound library members. We have developed a 1536-well-based kinetic HTS assay to address TGR alone. The assay followed the reduction of 5, 5'-dithiobis (2-nitrobenzoic acid) (DTNB) (Ellman's reagent) by NADPH and measured the increase in absorbance at 412 nm of the reaction product, TNB. […] This assay format can be used to screen the current MLSMR collection (with >300K compounds available) to find novel TGR inhibitors. Furoxan is a good choice to serve as a positive control in the primary HTS assay.
Three microliters of reagents (100 uM NADPH and 20 nM TGR or 100 uM NADPH as no-enzyme control) were dispensed into 1,536-well black clear-bottomed plates. Compounds (23 nL) were transferred via Kalypsys pin tool equipped with 1536-pin array (10 nL slotted pins, V&P Scientific, San Diego, CA). The plates were then be incubated for 15 min at room temperature, and 1 uL aliquot of 500 uM NADPH were added, immediately followed by a 1 uL aliquot of 15 mM DTNB to start the reaction. The plate was transferred to a ViewLux high-throughput CCD imager (Perkin-Elmer, Wellesley, MA) where kinetic measurements of the TNB absorbance were acquired using a 405 excitation filter. Throughout the screen, reagent bottles and all liquid lines were made light-tight to minimize reagent degradation. All screening operations were performed on a fully integrated robotic system (Kalypsys, San Diego, CA) containing one RX-130 and two RX-90 anthropomorphic robotic arms (Staubli, Duncan, SC). Library plates were screened starting from the lowest and proceeding to the highest concentration, and a "double-dipping" step of the highest concentration was required to access higher concentrations of compounds. Vehicle-only plates, with DMSO being pin-transferred to the entire column 5-48 compound area, were inserted uniformly at the beginning and the end of each library in order to monitor for and record any shifts in the background, which can be affected by reagent dispensers or loss in enzyme activity overtime. […]
A general note: In qHTS, concentration-response curves come from the screen itself.
In the case of `CC1CCCN(c2csc3ccc(F)cc3c2=O)C1` (centres undefined), the Potency entry was “inactive”.
Under `CCOC(=O)c1cccc(NC(=O)Cn2cnc3nc4c(cc3c2=O)CCCC4)c1` stands “inactive”; under `CCCc1cc(=O)n2[nH]c(NCc3ccc(CC)cc3)nc2n1`, “inactive”.
Under `O=C1NC(=O)N(c2ccc(F)cc2)C(=O)/C1=C/c1ccc2c(c1)CCCN2Cc1ccccc1` stands 17.8 µM (active); under `CCCCN(C)CCCNC(=O)CN1N=C(c2ccc(OC)cc2)CCC1=O`, “inactive”.
To `Cc1ccc(NC(=O)CSc2nnc3[nH]c(=O)cc(C)n23)cc1Cl` belongs “inactive”; to `COc1ccc(C2Sc3ccccc3NC3=C2C(=O)c2ccccc23)c(OC)c1OC` (centres undefined), “inactive”; to `CCN(CC)C(=O)CSc1nc2ccsc2c(=O)n1Cc1ccccc1Cl`, “inactive”.
`Cc1ccc(NC(=O)c2nc(S(=O)(=O)Cc3cccc(C)c3)ncc2Cl)cc1`: the Potency is 12.6 µM (active).
Turning to `CC(/C=C/C1(O)C(C)CC(=O)CC1(C)C)OC1OC(CO)C(O)C(O)C1O` (centres undefined), the Potency is 25.1 µM (active).
Under `CNc1ccc(NC(C)=O)cc1[N+](=O)[O-]` stands “inactive”; under `NC(=O)c1c(Nc2nc3c(F)cccc3s2)sc2c1CCCC2`, 39.8 µM (active); under `CCC(=O)Nc1c(C(=O)N2CCN(c3ccc(F)cc3)CC2)oc2ccccc12`, “inactive”.
Under `COc1ccc(C(=O)Nc2cccc(C(=O)OCc3cc(=O)n4c5c(sc4n3)CCCC5)c2)cc1` stands “inactive”; under `Cc1ccc(N(CC(=O)NCc2ccc(Cl)cc2)S(=O)(=O)N(C)C)cc1`, “inactive”; under `CCOC(=O)c1c(C(C#N)C#N)cc(C)nc1C`, “inactive”.
To `COc1ccc(N2C(=O)C3CCCN3C2c2cccs2)cc1` (centres undefined) belongs “inactive”.
For `Cc1ccc(S(=O)(=O)c2c(Nc3cccc(Cl)c3)sc(C(=O)c3ccc4c(c3)OCO4)c2N)cc1`, the Potency entry is “inactive”.
With `CCc1ccc(S(=O)(=O)c2nnn3c2nc(N2CCN(CC)CC2)c2sccc23)cc1`, the Potency entry is “inactive”.
Under `CCCCOc1ccc(C(=O)N2CC(=O)Nc3ccc(Br)cc3C2c2ccc(F)cc2)cc1` (centres undefined) stands “inactive”; under `COc1ccc(C(=O)NC(=S)NC2CCCCC2)cc1`, 1.41 µM (active); under `COc1cccc2c1cc1c(=O)n(CC(=O)N3CCN(c4cccc(Cl)c4)CC3)nc(C)n12`, “inactive”.
With `CCOC(=O)c1ccc(NC(=O)CCn2c(=O)oc3ccccc32)cc1`, the Potency entry is “inactive”.
`CC(C)c1ccc(NC(=O)CN(C)S(=O)(=O)c2ccc3c(c2)c(=O)n(C)c(=O)n3C)cc1`: the Potency result is “inactive”.
On to `COc1ccc(CCNC(=O)c2cnc3sc(N4CCCCCC4)nn3c2=O)cc1OC`, for which the Potency entry is “inactive”.
To `COc1cccc(N2C(=O)CN(Cc3ccccc3)C2=S)c1` belongs “inactive”; to `Cc1ccc(N2CCN(S(=O)(=O)c3ccc(F)cc3)CC2)c(C)c1`, “inactive”; to `NS(=O)(=O)c1ccc(-c2ccc(/C=C3\SC(=O)NC3=O)o2)cc1`, “inactive”.
Turning to `O=S(=O)(c1ccccc1)c1nc(Cc2ccccc2)oc1N1CCOCC1`, the Potency is 2 µM (active).
Regarding `Cc1ccc(CN2CCc3nc(N4CCN(C)CC4)ncc3C2)cc1`, the Potency result is “inactive”.
To `COc1ccccc1OCC(=O)OCc1cc(-c2ccco2)on1` belongs 56.2 µM (active); to `Cc1ccc(S(=O)(=O)N2CCCc3cc(NS(=O)(=O)c4cc(C)ccc4C)ccc32)cc1`, “inactive”.
To `CCCCN(CCCNC(=O)c1cc(Nc2ccccc2OC)nc2ccccc12)c1ccccc1` belongs “inactive”; to `CCOc1ccc(NC(=O)CCC(=O)N2CC(C)Oc3ccc(C)cc32)cc1` (centres undefined), “inactive”; to `O=C(COC(=O)CCc1c[nH]c(=O)[nH]1)Nc1ccccc1Cl`, 44.7 µM (active).
To `COc1ccc(CC(=O)Nc2nc3n(n2)C(c2ccccc2)CC(=O)N3)cc1OC` (centres undefined) belongs “inactive”.
With `O=C(NC1CCN(Cc2ccccc2)CC1)c1ccc(Cn2c(=O)c3ccccc3n(Cc3cccc(F)c3)c2=O)cc1`, the Potency entry was “inactive”.
Under `O=Cc1c(Nc2ccccc2Cl)nc2ccccn2c1=O` stands 10 µM (active); under `O=c1/c(=C/c2ccc(CNS(=O)(=O)c3ccccc3)o2)sc2n1CCN=2`, 25.1 µM (active); under `Cc1cc(C)cc(NS(=O)(=O)c2cc3c(cc2C)NC(=O)CO3)c1`, “inactive”.
As to `CCOc1[nH]n(-c2ccc(Cl)cc2)c(=O)c1C=Nc1ccc(O)cc1`, the Potency entry was “inactive”.
Under `Cc1nc2ccccn2c(=O)c1NC(=O)c1c(F)cccc1F` stands “inactive”; under `CC1CCCN(S(=O)(=O)c2ccc(-c3ccc(=O)[nH]n3)o2)C1` (centres undefined), 28.2 µM (active); under `N#C/C(=C\c1cccc(F)c1)c1nc(-c2cc3c(ccc4ccccc43)oc2=O)cs1`, “inactive”.
Regarding `COC(=O)c1ccccc1NC(=O)c1ccc(COc2ccccc2Cl)o1`, the Potency entry is “inactive”.
Consider `CN(C(=O)CSc1nnc(NC(=O)Nc2ccccc2)s1)c1ccccc1`, for which the Potency result was “inactive”.
To `C=CCOc1cccc(C2C(C(=O)c3ccc(C)o3)=C(O)C(=O)N2c2nnc(C)s2)c1` (centres undefined) belongs 28.2 µM (active); to `Cn1nnnc1SCCCNCc1cccc(OCc2ccc(Cl)cc2)c1`, “inactive”.
To `COc1cc(C2CC(=O)N3CN(Cc4ccccc4)CSC3=C2C#N)ccc1OCc1ccccc1` (centres undefined) belongs 8.91 µM (active).
